Assay [1] is described as follows: optical density shifts of acrAB sulA E. coli – strain DRC41, OD650, 48 h, E. coli filamentation inducer project, primary screen (AID 1152).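 Also: E. coli MC1000 strain DRC41 lacking acrAB efflux pump and sulA.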 Particulars: higher = more signal, called active from +8 up or from −8 down.
The nature of assay [2]: probe aLefty1 binding on compound microarray – biochemical, small-molecule microarray, 635/667 nm fluorescence, primary screen (AID 1153).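 Also: score merges spot fluorescence with signal-to-noise ratio from the scanned slide images.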 Conditions: higher = more signal.
Assay [3] can be described thus: plasmodial surface anion channel blockers, osmotic lysis – cell-based, P. falciparum Indochina, OD700, 1 h, primary screen (AID 1154). Conditions: P. falciparum Indochina infected RBC osmotic lysis, higher = more signal, called active from +8 up or from −8 down.
Assay [4] is described as follows: plasmodial surface anion channel blockers, osmotic lysis – cell-based, P. falciparum Indochina, OD700, 2 h, primary screen (AID 1155).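 Also: lysis reports solute entry through the parasite surface anion channel PSAC.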 Conditions: P. falciparum Indochina infected erythrocytes, higher = more signal, called active from +8 up or from −8 down.
Assay [5] is described as follows: changes in parasitized red cell lysis, either direction – P. falciparum Indochina, OD700, 3 h, PSAC antagonist project, primary screen (AID 1156). Conditions: P. falciparum-infected erythrocytes, osmotic lysis, higher = more signal, called active from +8 up or from −8 down.
Assay [6] is described as follows: plasmodial surface anion channel blockers, osmotic lysis – cell-based, P. falciparum Indochina, OD700, 18 h, primary screen (AID 1157). Conditions: P. falciparum Indochina infected erythrocytes, osmotic lysis OD700, 18 h; higher = more signal, called active from +8 up or from −8 down.
Assay [7] in a line: S6 kinase pathway phospho-S6 level changes – cell-based, A549, cytoblot, luminescence, serum-stimulated, primary screen (AID 1158).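 Also: serum-stimulated A549 lung adenocarcinoma cells; signal is phosphorylated S6 detected by cytoblot immunostaining with HRP secondary.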 Conditions: 5 h, higher = more signal.
The target in assay [8] is NADPH oxidase 2 (Homo sapiens) (UniProt P04839). Description: compounds shifting NOX2 Amplex Red fluorescence – cell-based, HEK293-NOX2, PMA-stimulated, NOX inhibitor project, primary screen (AID 1159). Also: test concentration not given here. Particulars: 45 min, higher = more signal, called active from +8 up or from −8 down.
Chain of NADPH oxidase 2 (Homo sapiens) (P04839 whole entry, looked up): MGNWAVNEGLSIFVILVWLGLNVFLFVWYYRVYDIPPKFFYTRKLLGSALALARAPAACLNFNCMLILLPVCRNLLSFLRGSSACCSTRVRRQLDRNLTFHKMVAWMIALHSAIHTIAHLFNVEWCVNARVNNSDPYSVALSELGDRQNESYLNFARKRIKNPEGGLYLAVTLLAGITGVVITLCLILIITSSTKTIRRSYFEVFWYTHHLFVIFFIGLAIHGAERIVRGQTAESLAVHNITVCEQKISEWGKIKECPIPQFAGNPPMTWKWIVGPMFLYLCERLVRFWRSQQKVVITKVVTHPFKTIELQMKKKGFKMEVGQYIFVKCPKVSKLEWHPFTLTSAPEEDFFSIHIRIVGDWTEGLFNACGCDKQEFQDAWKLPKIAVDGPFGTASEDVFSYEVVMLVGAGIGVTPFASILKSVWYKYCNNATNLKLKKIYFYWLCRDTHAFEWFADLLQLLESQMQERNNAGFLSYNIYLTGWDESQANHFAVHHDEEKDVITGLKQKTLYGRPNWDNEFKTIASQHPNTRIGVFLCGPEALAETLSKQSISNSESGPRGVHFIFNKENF
Assay [9] has as its target NADPH oxidase 4 (Homo sapiens) (UniProt Q9NPH5). Description: compounds shifting NOX4 Amplex Red fluorescence – cell-based, HEK293-NOX4, tetracycline-induced, NOX inhibitor project, primary screen (AID 1160). Conditions: HEK293-NOX4, Amplex Red H2O2 fluorescence, 45 min; higher = more signal, called active from +8 up or from −8 down.
Assay [10] concerns the target NADPH oxidase 5 (Homo sapiens) (UniProt Q96PH1). The assay can be described thus: compounds shifting NOX5 Amplex Red fluorescence – cell-based, HEK293-NOX5, NOX inhibitor project, primary screen (AID 1161). Particulars: HEK293-NOX5, ionomycin, 45 min, higher = more signal.

SMILES strings stand for the structures. The source made the active and inactive calls.

Chain of NADPH oxidase 4 (Homo sapiens) (Q9NPH5 whole entry, looked up): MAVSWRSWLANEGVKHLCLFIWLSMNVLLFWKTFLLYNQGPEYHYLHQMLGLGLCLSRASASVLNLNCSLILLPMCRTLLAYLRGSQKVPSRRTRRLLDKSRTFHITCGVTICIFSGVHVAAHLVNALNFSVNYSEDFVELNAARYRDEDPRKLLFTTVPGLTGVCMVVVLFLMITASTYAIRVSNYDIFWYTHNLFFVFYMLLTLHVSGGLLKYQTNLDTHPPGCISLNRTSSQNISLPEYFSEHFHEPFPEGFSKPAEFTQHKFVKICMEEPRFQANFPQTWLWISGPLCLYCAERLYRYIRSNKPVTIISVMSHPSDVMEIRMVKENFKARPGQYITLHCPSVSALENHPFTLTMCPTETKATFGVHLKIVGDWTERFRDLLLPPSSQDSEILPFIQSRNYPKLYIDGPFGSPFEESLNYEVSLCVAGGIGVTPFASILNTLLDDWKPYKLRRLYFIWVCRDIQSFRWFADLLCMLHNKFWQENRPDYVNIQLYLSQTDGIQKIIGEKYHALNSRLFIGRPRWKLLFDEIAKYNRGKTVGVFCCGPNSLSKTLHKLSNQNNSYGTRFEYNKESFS
Chain of NADPH oxidase 5 (Homo sapiens) (Q96PH1 whole entry, looked up): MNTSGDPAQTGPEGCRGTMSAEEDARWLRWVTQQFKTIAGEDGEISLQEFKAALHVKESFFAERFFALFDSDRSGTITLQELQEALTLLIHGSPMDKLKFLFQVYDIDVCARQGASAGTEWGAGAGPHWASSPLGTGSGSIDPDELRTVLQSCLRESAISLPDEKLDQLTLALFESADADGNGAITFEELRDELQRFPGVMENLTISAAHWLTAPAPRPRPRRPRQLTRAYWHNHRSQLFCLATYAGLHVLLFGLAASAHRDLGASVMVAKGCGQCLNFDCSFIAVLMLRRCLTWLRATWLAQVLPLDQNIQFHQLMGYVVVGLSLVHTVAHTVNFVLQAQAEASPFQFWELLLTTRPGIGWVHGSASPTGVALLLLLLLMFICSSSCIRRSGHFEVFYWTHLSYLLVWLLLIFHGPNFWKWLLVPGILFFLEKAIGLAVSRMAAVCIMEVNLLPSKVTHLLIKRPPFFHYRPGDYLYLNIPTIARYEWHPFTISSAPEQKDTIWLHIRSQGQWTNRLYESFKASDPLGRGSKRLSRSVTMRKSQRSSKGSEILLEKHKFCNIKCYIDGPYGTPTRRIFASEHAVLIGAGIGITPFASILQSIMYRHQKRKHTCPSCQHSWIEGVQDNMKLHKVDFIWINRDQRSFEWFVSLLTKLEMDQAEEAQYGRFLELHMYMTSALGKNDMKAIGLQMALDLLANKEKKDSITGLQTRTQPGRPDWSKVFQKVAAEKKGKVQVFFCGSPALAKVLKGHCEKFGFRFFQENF

As to `COc1ccc(C#Cc2ccc3c(c2)[C@]2(C(=O)N3)[C@H](c3ccc(O)cc3)N3[C@H](c4ccccc4)[C@H](c4ccccc4)OC(=O)[C@H]3[C@@H]2C(=O)NC[C@H](O)c2ccccc2)cc1`, the z-score in assay [1] is 0.735 (inactive); in [3] it was 1.1 (inactive); in [4], 1.09 (inactive); in [5], 0.541 (inactive); in assay [6], 0.859 (inactive); in assay [7] it was -0.193. Moreover, the z-score in [8] is 1.91 (inactive); in assay [9], -0.0599 (inactive); in assay [10], 0.22. For the same compound, the composite z-score in assay [2] is -0.021.
On to `COC(=O)[C@@]1(Cc2ccccc2)[C@H]2c3cc(C(=O)N4CCCC4)n(C)c3C[C@H]2CN1C(=O)c1ccccc1`, for which the z-score in assay [1] was -0.308 (inactive); in assay [3], 1.54 (inactive); in [4] it was -0.0273 (inactive); in [5] it was 0.835 (inactive); in assay [6] it was 0.396 (inactive); in assay [7] it was -0.0948. Also, the z-score was -0.153 (inactive) in [8], -0.653 (inactive) in [9] and -1.45 in [10]. In [2], the composite z-score is 0.321.
Take `COc1ccc(C(=O)Nc2cccc(CN3C(=O)[C@]4(O[C@H](CC(=O)N5CCC[C@H]5CO)[C@@H]([Si](C)(C)c5ccc(OC)cc5)[C@@H]4C)c4ccccc43)c2)cc1`: the z-score in assay [1] was 0.0295 (inactive); in [3], 4.29 (inactive); in assay [4], 1.45 (inactive); in [5], -0.546 (inactive); in assay [6] it was 0.451 (inactive); in assay [7], 1.97. Besides, the z-score is 2.73 (inactive) in assay [8], 1.65 (inactive) in assay [9] and 4.27 in assay [10]. In assay [2], this compound had a composite z-score of -0.012.
`CCCCC=C[C@@H](NC(=O)c1ccco1)c1ccccc1`: the z-score in [1] is -1.24 (inactive); in assay [3], 1.02 (inactive); in [4], 0.941 (inactive); in assay [5] it was -0.279 (inactive); in assay [6] it was 0.813 (inactive); in [7] it was 0.782. For the same compound, the z-score in [8] is -0.226 (inactive); in assay [9] it was 0.76 (inactive); in assay [10] it was 1.01. In [2], this compound yielded a composite z-score of 0.0701.
In the case of `O=C(O)[C@H]1C[C@H]2C(=O)NCC(=O)N2[C@H]1c1ccc(O)cc1`, the z-score was 1.55 (inactive) in assay [1]; 2.81 (inactive) in assay [3]; 0.898 (inactive) in [4]; -2.6 (inactive) in [5]; 0.276 (inactive) in assay [6]; 0.586 in [7]. Moreover, the z-score in assay [8] was -1.99 (inactive); in assay [9] it was -1.12 (inactive); in [10], -0.575. For the same compound, in assay [2], the composite z-score was -0.0171.
For `Cc1c(NC(=O)CC#N)c(=O)n(-c2ccccc2)n1C`, the z-score is 1.47 (inactive) in assay [1]; -0.794 (inactive) in assay [3]; -1.31 (inactive) in [4]; -0.202 (inactive) in assay [5]; -1.31 (inactive) in [6]; 2.17 in [7]. In addition, the z-score in [8] was -0.463 (inactive); in assay [9] it was -0.0592 (inactive); in assay [10], 0.66. This compound showed a composite z-score in [2] of -0.193.
For the compound `CN1CCC(CCCO)=CC1c1ccc(CN2CCCC2)cc1` (stereo not given), the z-score was 0.112 (inactive) in assay [1]; -0.274 (inactive) in assay [3]; -0.201 (inactive) in [4]; -0.0797 (inactive) in assay [5]; -0.111 (inactive) in assay [6]; -0.494 in [7]. Besides, the z-score was -3.22 (inactive) in assay [8], -0.765 (inactive) in [9] and -0.482 in assay [10]. In addition, in [2], the composite z-score was found to be 0.663.
Take `O=C(CS)NCCCCCCNC(=O)[C@H]1C[C@H]2C(=O)NCC(=O)N2[C@H]1c1ccc(O)cc1`: the z-score in assay [1] was -0.618 (inactive); in assay [3], 2.33 (inactive); in [4], 0.141 (inactive); in assay [5] it was -2.02 (inactive); in assay [6], 0.23 (inactive); in [7] it was -0.598. In addition, the z-score in assay [8] was 1.45 (inactive); in [9], 0.407 (inactive); in assay [10], -0.391. The composite z-score in assay [2] was -0.0969.
Turning to `CS(=O)(=O)CCOC(=O)C1=CC(c2ccc(CO)cc2)=CC(C2CC2)N(Cc2cc3c(cc2Br)OCO3)C=C1C(=O)OCCS(C)(=O)=O` (stereo not given), the z-score was -1.9 (inactive) in assay [1]; 17.2 (active) in assay [3]; 3.22 (inactive) in assay [4]; 0.904 (inactive) in [5]; 1.29 (inactive) in assay [6]; 0.376 in assay [7]. In addition, the z-score in assay [8] was -1.77 (inactive); in [9], -0.749 (inactive); in assay [10] it was -2.03. In [2], the composite z-score came out at 0.199.
Regarding `O=C1OCC=C[C@H]2OC34C=CCN(c5ccc(Cl)cc5)C(=O)[C@H]3N(CCCCCCO)C(=O)[C@@H]4[C@@H]12` (stereo not given in full), the z-score in assay [1] is 0.49 (inactive); in assay [3] it was 1.73 (inactive); in [4], 0.398 (inactive); in assay [5] it was 0.497 (inactive); in assay [6], 0.476 (inactive); in [7], -0.243. The values for the z-score in assay [8], in assay [9] and in assay [10] were 1.42 (inactive), -0.583 (inactive) and 1.96, respectively. Further, in assay [2], the composite z-score is 0.135.
Regarding `C=C(COC)C(=O)CC[C@@H](OC(=O)c1cccnc1)c1ccc(CO)o1`, the z-score in [1] is 0.272 (inactive); in assay [3], 1.47 (inactive); in [4], 0.145 (inactive); in [5], 0.0755 (inactive); in assay [6], 0.038 (inactive); in [7], -0.0125. Further, the z-score was 1.59 (inactive) in [8], 0.304 (inactive) in [9] and 0.21 in assay [10]. Moreover, the composite z-score in assay [2] was -0.0536.
Turning to `COCCOC(=O)N1C(=O)[C@@]2(c3cc(C#CCCO)ccc31)[C@H](c1ccccc1OCCO)N1[C@H](c3ccccc3)[C@H](c3ccccc3)OC(=O)[C@H]1[C@@H]2C(=O)N1CCN(c2ncccn2)CC1`, the z-score is -0.33 (inactive) in [1]; 2.52 (inactive) in [3]; 1.32 (inactive) in [4]; -0.293 (inactive) in assay [5]; 0.708 (inactive) in assay [6]; -0.262 in [7]. The z-score was 1.22 (inactive) in assay [8], 1.05 (inactive) in assay [9] and 1.16 in assay [10]. In addition, the composite z-score in assay [2] came out at 0.85.
For `C[C@]1(C(=O)NCc2ccccc2)c2ccccc2C(=O)N(Cc2cc(F)cc(C(F)(F)F)c2)[C@H]1c1ccc(CO)cc1`, the z-score in assay [1] was 0.537 (inactive); in assay [3], 5.2 (inactive); in [4], 1.01 (inactive); in assay [5], 1.12 (inactive); in assay [6] it was 0.38 (inactive); in assay [7] it was -0.239. The z-score in assay [8] was -1.29 (inactive); in assay [9] it was 0.26 (inactive); in [10], -0.151. In [2], this compound gave a composite z-score of -0.101.
In the case of `O=C1OCCC=C[C@H]2OC34C=CCN(Cc5ccccc5)C(=O)[C@H]3N(CCCCCCO)C(=O)[C@@H]4C12` (stereo not given in full), the z-score in [1] is 1.12 (inactive); in assay [3] it was 0.944 (inactive); in [4] it was 0.396 (inactive); in [5], 0.884 (inactive); in assay [6] it was 0.43 (inactive); in [7], 1.2. The z-score in assay [8] was 1.11 (inactive); in [9], 0.0473 (inactive); in assay [10], 1.97. Moreover, in assay [2], the composite z-score is -0.0831.

The record behind these values is PubChem BioAssay.
